Rows were chosen to be rich in hits. Some 4.1% of all compounds tested hit in one or more screens of this group.
MITF TRPM1 inh: inhibitors of MITF-driven TRPM1 promoter in melanoma cells. SK-MEL-5 TRPM1 promoter luciferase, 24 h. inhibition, % at 12.5 µM. actives 0.83% (n = 330,000);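 active = mean inhibition across replicates of 60% or more, whatever share of single replicates reaches that level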
TROY NFkB inh: inhibitors of TROY-dependent NF-kB signaling; Q293 LMP1-TROYcd NF-kB luciferase reporter, 4 h; inhibition, % at 10 µM; actives 0.98% (n = 360,000); AID 1347056;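 active = compounds whose plate-normalised and pattern-corrected inhibition of the luciferase reporter signal at the single screening dose is 50% or more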
TWEAK-Fn14 inh: TWEAK-Fn14 signaling inhibition; actives 2% (n = 360,000); TWEAK-stimulated Fn14 reporter cells, luciferase luminescence, 8 h; inhibition, % at 10 µM; in the data active = inhibition above about 50%
EBV LMP1 NFkB: Epstein-Barr LMP1 NF-kappaB reporter inhibition. LMP1-induced NF-kappaB luciferase reporter cells, luminescence. inhibition, % at 12.5 µM. actives 0.69% (n = 350,000). AID 504558; in the data active = inhibition above about 41%;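 also: 0% = neutral control wells and 100% = reference inhibitor control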
Peg3 prom inh-1: reduces Peg3 promoter-driven luciferase expression in HeLa. HeLa PEG-Prom luciferase reporter, luminescence, overnight. actives 1.7% (n = 360,000). inhibition, % at 20 µM. AID 588405;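 active = inhibition of at least 50% at 20 µM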
Shn3 3UTR inh: reduces Shn3 3'UTR luciferase signal in osteoblasts; inhibition, % at 12.5 µM; Clone20 osteoblast Shn3 3'UTR firefly luciferase, 24 h; actives 0.52% (n = 360,000); AID 588674;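 active = mean inhibition of at least 75% with every replicate also reaching 75%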;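 also: 0% = median of neutral control wells and 100% = pilot-screen positive control compound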
Peg3 prom inh-2: Peg3 promoter inhibition confirmation | HeLa PEG-Prom luciferase reporter, luminescence, overnight | inhibition, % at 20 µM | shares compounds with Peg3 prom inh-1 | actives 84% (n = 1,300);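 active = at 20 µM dose, 40% or more inhibition averaged across four replicates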
Starred values were filed as active, the others as inactive; · = no result given.

SMILES	MITF TRPM1 inh	TROY NFkB inh	TWEAK-Fn14 inh	EBV LMP1 NFkB	Peg3 prom inh-1	Shn3 3UTR inh	Peg3 prom inh-2
CCN(CC)C(=O)c1ccc(NC(=O)Nc2ccccc2F)cc1	30	76*	72*	51*	56*	17	45*
CCN1CCC2(CC1)NC(CO)(CO)CO2	-14	7	14	1	14	-15	·
Cn1cccc1/C=C1/C(=O)NC(=S)N(Cc2ccc(F)cc2)C1=O	48	6	3	3	106*	2	63*
CC1=CC(O)C(O)C2(C)C1CC1OC(=O)C(O)C3C(C)C(O)C4(O)OCC13C42 (configuration not stated)	11	15	-3	-4	68*	-15	45*
O=Cc1cn(Cc2ccc(F)cc2)c2ccccc12	-4	11	22	10	78*	6	69*
COc1ccc(C(c2nnnn2C2CCCCC2)N2CCC3(CC2)C(=O)NCN3c2ccccc2)cc1 (configuration not stated)	·	17	3	·	27	-14	·
O=C1NC(=O)N(Cc2ccc(F)cc2)C(=O)/C1=C\C=C\c1ccco1	93*	-1	17	-81	62*	10	66*
O=C1NC(=O)N(Cc2ccccc2)C(=O)/C1=C\c1ccco1	35	-9	14	7	17	24	·
CCc1nc2ccccc2c(=O)n1-c1ccccc1OC	0	9	13	4	2	-17	·
CCCC(=O)c1c(O)[nH]c(=O)[nH]c1=O	3	-12	-1	-14	9	2	·
CN1CCN(C(=O)COc2ccc(-c3nc4ccccc4s3)cc2)CC1	15	1	52*	59*	-27	20	·
CC(C)CC(=O)Nc1ccc(S(=O)(=O)N2CC3CC(C2)c2cccc(=O)n2C3)cc1 (configuration not stated)	-2	-2	6	-2	6	14	·
C[C@]12CCC3C(CC[C@H]4C[C@H](OC(=O)c5cccnc5)CC[C@]34C)C1CCC2=O (some centres not stated)	9	16	-8	5	1	39	·
Cc1ccc(-c2cc(-c3ccc(C)cc3)[n+](-c3ccccc3)c(-c3ccc(C)cc3)c2)cc1	102*	71*	92*	45*	80*	94*	94*
COC(=O)c1ccc(N2C(=O)CC(N3CCC(n4c(=O)[nH]c5ccccc54)CC3)C2=O)cc1 (configuration not stated)	6	-1	-8	-4	2	6	·
CS(=O)(=O)c1ccc(C2=C(CNC(=O)c3nccs3)[C@H]3CC[C@@H](C2)N3Cc2ccco2)cc1	·	-3	-6	-3	-25	-8	·
CN1CCc2cc3c(c4c2C1Cc1ccccc1-4)OCO3 (configuration not stated)	12	-18	6	0	71*	16	27
